Most compounds without a hit are left out; they make up all but 4.8% or so of the library.
DAX1 inh-1: DAX1 (NR0B1) inhibitors, primary screen, cell-based, HEK293, Gal4-DAX1, luciferase luminescence | AID 504766, 2011 | inhibition, % at 6.75 µM | 340,000 tested, 0.99% active | HEK293 Gal4-DAX1 luciferase reporter;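 active = inhibition above the mean over all tested compounds plus 3 SD, cut at about 4.2% in these data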;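 also: 0% = DAX1-transfected cells with DMSO and 100% = empty-vector control cells with DMSO; inhibition shows as a rise in luminescence from relieved DAX1 repression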
Target sequence (P51843 207-470 limits assumed): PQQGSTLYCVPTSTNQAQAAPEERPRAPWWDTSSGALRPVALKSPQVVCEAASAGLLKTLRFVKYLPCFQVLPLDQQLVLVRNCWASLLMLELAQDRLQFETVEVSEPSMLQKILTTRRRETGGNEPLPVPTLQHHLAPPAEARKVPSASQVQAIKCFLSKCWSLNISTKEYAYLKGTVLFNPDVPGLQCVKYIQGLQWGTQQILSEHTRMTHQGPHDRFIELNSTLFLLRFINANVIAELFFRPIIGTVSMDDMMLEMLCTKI
ssDAF12 agonist: S. stercoralis DAF-12 nuclear receptor activators, primary screen, cell-based, luminescence, HEK293, GRIP1 co-expression, lit1-tk-luc. HEK293 ssDAF-12/GRIP1 lit1-tk-luc reporter; % of 3 µM dafachronic acid response. activation, % at 6.8 µM. 370,000 tested, 1% active. Nuclear hormone receptor DAF-12 (Strongyloides stercoralis);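 active = activation above the mean over all tested compounds plus 3 SD, cut at about 0.9% in these data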;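 also: 0% = DMSO-only wells and 100% = 3 µM delta7-dafachronic acid wells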
DAX1 inh-2: DAX1 (NR0B1) inhibitors on StAR promoter, primary screen, cell-based, luminescence, SF-1 (NR5A1), full-length DAX-1; 370,000 tested, 1.1% active; inhibition, % at 6.8 µM; HEK293T StAR-luciferase reporter, SF-1/DAX-1 repression relief;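 active = inhibition above the mean over all tested compounds plus 3 SD, cut at about 3.6% in these data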;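 also: 0% = DAX-1 cells with DMSO and 100% = cells lacking DAX-1 with DMSO; higher inhibition means more luminescence from relief of DAX-1 repression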
hgDAF-12 ag: H. glycines DAF-12 receptor agonists, primary screen, cell-based, luminescence, HEK293, GAL4 fusion, UAS-luciferase. activation, % at 6.8 µM. HEK293 GAL4-hgDAF12 UAS-luciferase reporter, agonist luminescence; normalized to butyrate control. Nuclear hormone receptor DAF-12 (Heterodera glycines), GAL4 fusion. 370,000 tested, 1.8% active;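 active = activation above a cutoff set at the mean of all screened compounds plus 3 SD, cut at about 10% in these data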;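 also: 0% = DMSO wells and 100% = sodium butyrate wells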
hcDAF12 agonist: H. contortus DAF-12 nuclear receptor activators, primary screen, cell-based, luminescence, HEK293, lit1-tk-luc reporter. HEK293 hcDAF-12 lit1-tk-luc reporter; 0% DMSO, 100% Δ7-dafachronic acid. 370,000 tested, 1.4% active. activation, % at 6.8 µM;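 active = activation above the mean of all tested compounds plus 3 SD, cut at about 5.5% in these data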;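 also: 100% = response to 3 µM Δ7-dafachronic acid high control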
SMARCA2 activ: SMARCA2 (BRM) function activators, primary screen, cell-based, luminescence, high throughput. MG213 cells, MMTV-luciferase reporter, dexamethasone, overnight. activation, % at 9.1 µM. 370,000 tested, 1% active; in the data active = activation above about 7.8%;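 also: 0% = vehicle wells and 100% = reference activator wells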
The depositor's hits bear a star; . = no result given.

SMILES	DAX1 inh-1	ssDAF12 agonist	DAX1 inh-2	hgDAF-12 ag	hcDAF12 agonist	SMARCA2 activ
CCC(C)(C)NC(=O)CN(C(=O)C(=O)Nc1ccc2c(c1)OCCO2)C1CC1	-1	-1	1	1	0	-1
CCOC(=O)CCC(=O)N1CCNC(=O)C1	2	-2	0	0	5.6*	-1
CC(C)NC(=O)C1C(c2ccccc2)=Nc2ccccc2N1C(=O)c1cc(Cl)cc(Cl)c1 (stereo not drawn)	.	0	0	0	0	-1
CC(C)Oc1ccc(F)cc1-c1cc(C(=O)NCc2cccs2)[nH]n1	.	-1	-1	-2	-4	0
O=C(Nc1ccc(Cl)c(Cl)c1)C1CCN(c2nnc(-n3cccc3)s2)CC1	.	-2	0	3	0	-2
CCCCc1nc2ccccc2[nH]1	0	-2	1	2	0	0
CCC(=O)NC(c1ccc(N(C)C)cc1)c1c(O)ccc2ccccc12 (stereo not drawn)	0	0	0	1	6.3*	0
CN(C)/C=C/C(=O)/C=C/c1ccc(Cl)cc1	0	-1	0	-5	-1	-3
CC1CCCN(C(=S)Nc2ccc(F)cc2)C1 (stereo not drawn)	0	-1	0	-2	-1	-1
Cc1[nH]c2ccccc2c1/C=N/NC(=O)Nc1ccccc1	3	1	1	9	6.0*	1
COc1cccc(C(=O)NNC(=O)Cc2ccc(Cl)cc2)c1	1	-2	0	-1	0	1
CCc1cccc(C)c1NC(=O)CSc1nc2ccncc2[nH]1	0	-1	-3	3	0	1
Cn1ccnc1C1CCCCN1Cc1nc(-c2ccc(Cl)cc2)no1 (stereo not drawn)	1	-1	-1	12*	0	0
COc1ccc(CNC(=O)C/C(C)=N/NC(=O)c2ccccc2OC)cc1	0	0	0	5	3	2
CCCN1CCC(=O)N(CCSc2ccccc2)CC1	4	0	1	11*	3	4
CCN1C(=O)/C(=C2\SC(N3CCOCC3)=NC2=O)c2ccccc21	0	0	0	1	-1	1
COc1cc(C(=O)NCCC(=O)NC2CCCCCCC2)cc(OC)c1OC	1	-1	0	-2	-2	-1
CCOc1ccc(C(=O)NC2CCCCCCC2)cc1	2	1	3	12*	6.1*	4
C[C@H]1CN([C@@H](C)CO)C(=O)CCCn2cc(nn2)CO[C@@H]1CN(C)C(=O)Nc1ccc(F)cc1	1	-1	0	1	-2	-3
O=C(Nc1ccc2c(c1)[nH]c(=O)c1ccccc12)C(F)(F)F	2	-1	0	0	0	-4
Cc1cc(NC(=O)CSc2ccccn2)cc(NC(=O)CSc2ccccn2)c1	0	-1	0	0	1	-4
Cn1c(Cn2c(=O)sc3ccccc32)nnc1SCC(=O)NC1CCCC1	5.2*	0	0	2	1	0
CC(C)Cn1cc(C(=O)NCCCN2CCC(C)CC2)c2c3ccccc3n(C)c2c1=O	5.3*	-1	2	-2	3	-2
COc1ccccc1C(CNC(=O)C(CCSC)NC(=O)c1ccccc1Cl)N1CCCC1 (stereo not drawn)	1	-1	2	-1	0	-4
CC(C)(C)NC(=O)c1nc2ccccc2s1	1	-1	0	1	0	-1
SMILES	DAX1 inh-1	ssDAF12 agonist	DAX1 inh-2	hgDAF-12 ag	hcDAF12 agonist	SMARCA2 activ
O=C(NCC1COc2ccccc2O1)c1ccc(-n2cncn2)c([N+](=O)[O-])c1 (stereo not drawn)	0	0	0	0	-2	-2
Cc1cc(C)cc(OCC(O)CN2CC(C)OC(C)C2)c1 (stereo not drawn)	6.5*	0	1	-1	-1	-2
O=C(NCc1ccco1)/C(=C\C=C\c1ccccc1)NC(=O)c1ccco1	7.4*	-1	0	-3	-1	-3
COC(=O)c1cc2c(c3c4ccccc4n(S(=O)(=O)c4ccc(C)cc4)c13)C(=O)N(C)C2	.	1	-1	-2	2	7.9*
Cc1ccc(S(=O)(=O)N2CCC(C(=O)Nc3cccnc3)CC2)cc1	5.4*	-2	0	-2	0	-5
COC(=O)c1c(-c2ccccc2)csc1NC(=O)c1ccco1	0	-1	3	11*	0	6
CCCCCC(=O)Nc1cccc(C2=NOC3(C2)C[C@H](C(N)=O)N(C(=O)c2ccccc2C(=O)c2ccccc2)C3)c1 (stereo partly drawn)	-1	-1	0	-4	-1	-2
COCCNc1nc2c(-c3cccc(C(F)(F)F)c3)nnn2c2ccccc12	2	1.3*	0	3	6.5*	0
N#C/C(=C(/O)CCl)c1nc(-c2ccccc2)cs1	0	1.3*	1	3	4	-1
Cc1[nH]c2ccccc2c1-c1csc(NC(=O)CSCCO)n1	5.5*	-1	1	0	-1	-2
COc1ccc(C(=O)COc2ccc(C)cc2NC(C)=O)cc1	.	0	2	10*	2	0
C/C(=N\Nc1nc2ccccc2s1)c1ccc2c(c1)OCO2	1	0	1	7	2	3
COC(=O)c1sc(NC(=O)c2ccc([N+](=O)[O-])o2)c(C#N)c1C	4.7*	-2	-2	-2	-1	-3
CCc1ccc(OCCCCN(C)Cc2ccccc2)cc1	0	-1	0	-1	-1	-2
CCN(C(=O)COC(=O)CCn1c(C)csc1=O)c1c(N)n(Cc2ccccc2)c(=O)[nH]c1=O	2	-1	1	-1	-1	-3
OCCNc1nc(-c2ccccc2)nc2ccccc12	0	1.1*	0	5	1	1
Cc1cc(C)c(S(=O)(=O)N2CCN(c3ccccn3)CC2)c(C)c1	-1	-1	-1	0	-3	2
CCCCn1c(N)c(N(CCOC)C(=O)c2ccc(F)c(S(=O)(=O)N3CCOCC3)c2)c(=O)[nH]c1=O	0	-1	0	0	1	-3
CN(CCO)c1ccc2c(c1)OC[C@H](Cc1ccccc1)NS2(=O)=O	.	-2	1	4	1	-2
O=C(O)CCCCn1c(SCc2ccccc2Cl)nc2ccsc2c1=O	4.7*	-1	0	0	-1	-2

Screening results as filed in PubChem BioAssay.
